Assay results published in publication PMC7862700, “An all-to-all approach to the identification of sequence-specific readers for epigenetic DNA modifications on cytosine”.

What was measured:
Test in all cases: DAPPL (digital affinity profiling via proximity ligation, sequencing); 10 mM Tris-HCl pH 7.5, 50 mM NaCl, 1 mM DTT, 4% glycerol, room temperature, 30 min; GST-TFs on glutathione beads, 16-mer random dsDNA library, 0.1% formaldehyde crosslink after washing; high values mean tight binding
[1] = target: T1, FLI1 (Homo sapiens, UniProt Q01543 1-452); details: protein: recombinant; tags: N-terminal GST; dsDNA, one strand shown
T1 sequence: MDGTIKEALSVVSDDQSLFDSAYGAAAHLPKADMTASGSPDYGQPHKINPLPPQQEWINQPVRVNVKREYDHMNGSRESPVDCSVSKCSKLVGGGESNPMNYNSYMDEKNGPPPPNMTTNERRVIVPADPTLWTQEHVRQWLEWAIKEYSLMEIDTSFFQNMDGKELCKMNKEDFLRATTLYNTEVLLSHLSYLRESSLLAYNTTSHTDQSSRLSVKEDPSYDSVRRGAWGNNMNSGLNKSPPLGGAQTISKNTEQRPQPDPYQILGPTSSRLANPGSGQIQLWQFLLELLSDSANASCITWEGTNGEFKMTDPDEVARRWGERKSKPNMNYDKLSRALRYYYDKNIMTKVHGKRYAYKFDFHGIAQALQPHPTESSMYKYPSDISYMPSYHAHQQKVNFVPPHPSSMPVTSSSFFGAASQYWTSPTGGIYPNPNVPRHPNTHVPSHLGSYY
Outline: (§1)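 Pools of DNA-barcoded human transcription factors, expressed in yeast as GST fusions on glutathione beads and combined with a tag-only sample, were incubated with 200 nmole of a 16-mer random double-stranded DNA library. Incubation took 30 min at room temperature in Tris/NaCl/DTT/glycerol buffer and was followed by washing, 0.1% formaldehyde crosslinking, proximity ligation (BsaI/T4 ligase, 1 h, 37 °C), PCR amplification and sequencing on an Illumina NextSeq500. Binding signal is the ratio of a hexamer's read frequency for a factor to its frequency for the tag-only sample.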

[2] = target: T2, ELK1 (Homo sapiens, UniProt P19419 1-428); details: protein: recombinant; tags: N-terminal GST; dsDNA, one strand shown
T2 sequence: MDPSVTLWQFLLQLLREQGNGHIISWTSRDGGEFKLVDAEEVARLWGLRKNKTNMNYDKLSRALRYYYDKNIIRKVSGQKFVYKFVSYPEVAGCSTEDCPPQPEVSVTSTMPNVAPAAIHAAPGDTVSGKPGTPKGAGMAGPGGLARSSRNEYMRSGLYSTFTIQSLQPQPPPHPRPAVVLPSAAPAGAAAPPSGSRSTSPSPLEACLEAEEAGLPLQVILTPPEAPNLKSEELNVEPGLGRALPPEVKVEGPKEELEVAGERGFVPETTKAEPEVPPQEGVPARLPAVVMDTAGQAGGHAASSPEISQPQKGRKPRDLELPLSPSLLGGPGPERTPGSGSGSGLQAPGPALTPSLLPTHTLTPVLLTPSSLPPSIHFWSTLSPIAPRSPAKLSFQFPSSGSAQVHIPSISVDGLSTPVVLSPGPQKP
Outline: as §1

[3] = target: T3, GABPA (Homo sapiens, UniProt Q06546 1-454); details: protein: recombinant; tags: N-terminal GST; dsDNA, one strand shown
T3 sequence: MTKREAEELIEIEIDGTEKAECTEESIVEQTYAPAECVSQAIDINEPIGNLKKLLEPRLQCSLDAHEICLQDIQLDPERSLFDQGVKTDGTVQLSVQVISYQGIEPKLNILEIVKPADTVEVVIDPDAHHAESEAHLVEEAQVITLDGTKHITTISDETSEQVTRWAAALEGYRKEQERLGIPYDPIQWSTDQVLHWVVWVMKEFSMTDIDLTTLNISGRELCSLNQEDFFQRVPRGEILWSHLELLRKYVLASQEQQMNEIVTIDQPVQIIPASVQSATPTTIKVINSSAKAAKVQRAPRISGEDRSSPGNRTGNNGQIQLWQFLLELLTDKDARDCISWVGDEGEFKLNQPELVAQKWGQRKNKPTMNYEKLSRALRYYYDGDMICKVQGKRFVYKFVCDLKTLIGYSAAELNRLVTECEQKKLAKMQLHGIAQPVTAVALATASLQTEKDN
Outline: as §1

[4] = target: T4, ERG (Homo sapiens, UniProt P11308 1-479); details: protein: recombinant; tags: N-terminal GST; dsDNA, one strand shown
T4 sequence: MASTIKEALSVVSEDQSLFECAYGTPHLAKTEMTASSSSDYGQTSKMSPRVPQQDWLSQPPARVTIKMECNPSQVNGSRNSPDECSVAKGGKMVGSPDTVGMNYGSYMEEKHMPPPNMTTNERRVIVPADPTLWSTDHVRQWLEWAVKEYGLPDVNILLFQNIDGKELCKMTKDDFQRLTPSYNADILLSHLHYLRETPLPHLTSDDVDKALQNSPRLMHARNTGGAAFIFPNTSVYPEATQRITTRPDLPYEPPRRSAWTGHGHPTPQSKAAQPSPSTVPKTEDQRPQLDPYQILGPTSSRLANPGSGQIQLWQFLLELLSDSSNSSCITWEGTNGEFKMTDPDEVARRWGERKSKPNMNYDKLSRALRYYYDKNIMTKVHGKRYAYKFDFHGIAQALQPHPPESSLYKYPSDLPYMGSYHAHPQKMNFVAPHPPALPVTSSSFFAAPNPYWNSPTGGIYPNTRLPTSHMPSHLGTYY
Outline: as §1

[5] = target: ELF1 (Homo sapiens, UniProt P32519 1-619); details: protein: recombinant; tags: N-terminal GST; dsDNA, one strand shown
Outline: as §1

[6] = target: T5, EHF (Homo sapiens, UniProt Q9NZC4 1-300); details: protein: recombinant; tags: N-terminal GST; dsDNA, one strand shown
T5 sequence: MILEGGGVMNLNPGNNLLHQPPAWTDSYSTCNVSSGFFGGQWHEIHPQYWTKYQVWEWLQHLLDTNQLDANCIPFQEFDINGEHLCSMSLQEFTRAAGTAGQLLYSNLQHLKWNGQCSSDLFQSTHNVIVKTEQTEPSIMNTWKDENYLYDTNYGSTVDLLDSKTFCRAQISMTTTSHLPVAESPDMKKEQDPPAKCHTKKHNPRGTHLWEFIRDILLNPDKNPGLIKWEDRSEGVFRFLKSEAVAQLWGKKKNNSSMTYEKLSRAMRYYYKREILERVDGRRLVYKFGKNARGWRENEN
Outline: as §1

[7] = target: SPIB (Homo sapiens, UniProt Q01892 1-262); details: protein: recombinant; tags: N-terminal GST; dsDNA, one strand shown
Outline: as §1

[8] = target: T6, FEV (Homo sapiens, UniProt Q99581 1-238); details: protein: recombinant; tags: N-terminal GST; dsDNA, one strand shown
T6 sequence: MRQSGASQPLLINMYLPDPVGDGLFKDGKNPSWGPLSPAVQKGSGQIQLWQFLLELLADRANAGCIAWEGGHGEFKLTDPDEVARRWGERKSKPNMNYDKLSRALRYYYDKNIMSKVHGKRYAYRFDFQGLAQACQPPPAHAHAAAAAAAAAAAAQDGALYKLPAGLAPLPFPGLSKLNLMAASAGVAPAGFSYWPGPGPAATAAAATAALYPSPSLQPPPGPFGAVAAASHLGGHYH
Outline: as §1

[9] = target: ETV5 (Homo sapiens, UniProt P41161 1-510); details: protein: recombinant; tags: N-terminal GST; dsDNA, one strand shown
Outline: as §1

[10] = target: HSF1 (Homo sapiens, UniProt Q00613 1-529); details: protein: recombinant; tags: N-terminal GST; chain copies: 3; dsDNA, one strand shown
Outline: as §1

[11] = target: T7, SPIC (Homo sapiens, UniProt Q8N5J4 1-248); details: protein: recombinant; tags: N-terminal GST; dsDNA, one strand shown
T7 sequence: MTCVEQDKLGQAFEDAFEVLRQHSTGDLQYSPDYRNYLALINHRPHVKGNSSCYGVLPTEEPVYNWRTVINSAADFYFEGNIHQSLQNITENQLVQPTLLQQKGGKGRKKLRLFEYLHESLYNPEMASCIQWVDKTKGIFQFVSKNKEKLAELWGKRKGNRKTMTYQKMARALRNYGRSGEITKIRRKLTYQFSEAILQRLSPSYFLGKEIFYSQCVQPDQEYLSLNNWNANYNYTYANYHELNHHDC
Outline: as §1

[12] = target: ELF4 (Homo sapiens, UniProt Q99607 1-663); details: protein: recombinant; tags: N-terminal GST; dsDNA, one strand shown
Outline: as §1

[13] = target: T8, ELK4 (Homo sapiens, UniProt P28324-2 1-405); details: protein: recombinant; tags: N-terminal GST; dsDNA, one strand shown
T8 sequence: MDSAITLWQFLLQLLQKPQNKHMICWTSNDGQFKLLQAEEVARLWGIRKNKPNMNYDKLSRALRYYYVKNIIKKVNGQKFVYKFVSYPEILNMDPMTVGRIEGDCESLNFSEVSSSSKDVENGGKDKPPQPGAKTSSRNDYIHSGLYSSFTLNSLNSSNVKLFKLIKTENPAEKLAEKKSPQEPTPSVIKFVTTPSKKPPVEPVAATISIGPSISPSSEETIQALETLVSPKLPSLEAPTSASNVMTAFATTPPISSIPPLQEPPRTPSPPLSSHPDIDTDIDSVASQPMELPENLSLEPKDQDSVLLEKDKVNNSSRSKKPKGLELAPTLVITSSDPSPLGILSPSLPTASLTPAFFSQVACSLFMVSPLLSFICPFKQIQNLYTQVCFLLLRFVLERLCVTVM
Outline: as §1

[14] = target: T9, ETV2 (Homo sapiens, UniProt O00321 1-342); details: protein: recombinant; tags: N-terminal GST; dsDNA, one strand shown
T9 sequence: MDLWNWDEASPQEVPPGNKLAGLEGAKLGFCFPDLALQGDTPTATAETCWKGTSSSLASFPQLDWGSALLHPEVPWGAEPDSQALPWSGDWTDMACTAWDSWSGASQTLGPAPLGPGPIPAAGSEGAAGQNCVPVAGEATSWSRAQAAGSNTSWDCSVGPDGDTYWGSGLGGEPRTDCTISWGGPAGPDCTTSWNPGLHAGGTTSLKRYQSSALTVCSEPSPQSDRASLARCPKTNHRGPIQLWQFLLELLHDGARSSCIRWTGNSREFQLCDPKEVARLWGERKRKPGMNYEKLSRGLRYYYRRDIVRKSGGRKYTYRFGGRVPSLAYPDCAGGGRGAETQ
Outline: as §1

[15] = target: T10, ELF3 (Homo sapiens, UniProt P78545 1-371); details: protein: recombinant; tags: N-terminal GST; dsDNA, one strand shown
T10 sequence: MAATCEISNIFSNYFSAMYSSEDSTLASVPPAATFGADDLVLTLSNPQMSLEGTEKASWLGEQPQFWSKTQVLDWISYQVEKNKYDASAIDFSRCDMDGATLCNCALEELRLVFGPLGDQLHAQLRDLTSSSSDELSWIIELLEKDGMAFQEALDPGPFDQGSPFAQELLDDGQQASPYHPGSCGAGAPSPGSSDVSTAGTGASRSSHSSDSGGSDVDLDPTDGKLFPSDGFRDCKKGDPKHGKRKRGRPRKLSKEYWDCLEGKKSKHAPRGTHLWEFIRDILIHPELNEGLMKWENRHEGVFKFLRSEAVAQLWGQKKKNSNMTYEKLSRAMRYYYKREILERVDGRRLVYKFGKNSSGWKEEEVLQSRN
Outline: as §1

[16] = target: CRX (Homo sapiens, UniProt O43186 1-299); details: protein: recombinant; tags: N-terminal GST; dsDNA, one strand shown
Outline: as §1

[17] = target: ETV1 (Homo sapiens, UniProt P50549 1-477); details: protein: recombinant; tags: N-terminal GST; dsDNA, one strand shown
Outline: as §1

Chain of HSF1 (Q00613 whole entry): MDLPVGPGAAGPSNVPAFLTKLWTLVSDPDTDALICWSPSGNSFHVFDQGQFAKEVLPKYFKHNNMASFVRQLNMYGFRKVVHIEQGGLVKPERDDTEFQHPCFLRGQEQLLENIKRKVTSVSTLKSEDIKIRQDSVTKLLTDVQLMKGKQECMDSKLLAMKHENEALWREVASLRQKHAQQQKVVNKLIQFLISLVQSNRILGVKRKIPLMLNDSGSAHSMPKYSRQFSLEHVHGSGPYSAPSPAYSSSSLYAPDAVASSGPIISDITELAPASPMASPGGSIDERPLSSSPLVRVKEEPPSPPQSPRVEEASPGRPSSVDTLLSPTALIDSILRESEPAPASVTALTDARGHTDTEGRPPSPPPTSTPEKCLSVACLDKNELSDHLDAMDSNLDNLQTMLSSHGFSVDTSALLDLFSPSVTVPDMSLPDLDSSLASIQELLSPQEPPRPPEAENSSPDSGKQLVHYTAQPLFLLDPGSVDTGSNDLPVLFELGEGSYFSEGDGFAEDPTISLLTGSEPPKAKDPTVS
Chain of ETV1 (P50549 whole entry): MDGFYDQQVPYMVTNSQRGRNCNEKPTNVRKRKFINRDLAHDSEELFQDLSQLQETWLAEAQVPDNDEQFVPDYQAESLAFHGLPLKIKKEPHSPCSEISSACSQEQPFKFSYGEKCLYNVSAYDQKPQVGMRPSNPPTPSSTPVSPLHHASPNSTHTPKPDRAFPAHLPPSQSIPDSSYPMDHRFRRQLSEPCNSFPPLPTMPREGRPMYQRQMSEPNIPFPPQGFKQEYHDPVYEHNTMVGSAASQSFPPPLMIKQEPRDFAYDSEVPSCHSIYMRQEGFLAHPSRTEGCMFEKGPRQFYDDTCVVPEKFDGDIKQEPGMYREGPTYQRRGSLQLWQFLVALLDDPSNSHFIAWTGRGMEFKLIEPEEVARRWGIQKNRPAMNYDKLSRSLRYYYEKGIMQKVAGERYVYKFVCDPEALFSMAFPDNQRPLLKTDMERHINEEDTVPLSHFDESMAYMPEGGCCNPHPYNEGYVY
Chain of ELF4 (Q99607 whole entry): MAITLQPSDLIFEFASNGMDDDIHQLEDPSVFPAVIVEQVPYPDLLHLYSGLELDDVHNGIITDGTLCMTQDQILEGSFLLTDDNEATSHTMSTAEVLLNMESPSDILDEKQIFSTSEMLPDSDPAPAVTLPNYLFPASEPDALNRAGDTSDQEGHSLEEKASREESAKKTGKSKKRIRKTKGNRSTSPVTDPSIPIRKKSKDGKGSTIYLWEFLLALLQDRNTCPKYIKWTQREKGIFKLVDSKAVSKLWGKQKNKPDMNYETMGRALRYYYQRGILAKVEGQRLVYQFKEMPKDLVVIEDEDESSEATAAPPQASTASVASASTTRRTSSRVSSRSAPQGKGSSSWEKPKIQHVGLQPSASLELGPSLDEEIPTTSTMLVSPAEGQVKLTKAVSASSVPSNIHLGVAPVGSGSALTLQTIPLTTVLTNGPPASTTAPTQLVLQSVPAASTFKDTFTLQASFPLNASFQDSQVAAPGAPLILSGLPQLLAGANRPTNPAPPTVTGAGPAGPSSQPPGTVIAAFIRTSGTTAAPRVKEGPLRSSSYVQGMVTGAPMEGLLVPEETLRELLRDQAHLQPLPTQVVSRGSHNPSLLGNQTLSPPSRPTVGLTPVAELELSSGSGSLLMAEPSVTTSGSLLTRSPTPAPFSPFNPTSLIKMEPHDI
Chain of ETV5 (P41161 whole entry): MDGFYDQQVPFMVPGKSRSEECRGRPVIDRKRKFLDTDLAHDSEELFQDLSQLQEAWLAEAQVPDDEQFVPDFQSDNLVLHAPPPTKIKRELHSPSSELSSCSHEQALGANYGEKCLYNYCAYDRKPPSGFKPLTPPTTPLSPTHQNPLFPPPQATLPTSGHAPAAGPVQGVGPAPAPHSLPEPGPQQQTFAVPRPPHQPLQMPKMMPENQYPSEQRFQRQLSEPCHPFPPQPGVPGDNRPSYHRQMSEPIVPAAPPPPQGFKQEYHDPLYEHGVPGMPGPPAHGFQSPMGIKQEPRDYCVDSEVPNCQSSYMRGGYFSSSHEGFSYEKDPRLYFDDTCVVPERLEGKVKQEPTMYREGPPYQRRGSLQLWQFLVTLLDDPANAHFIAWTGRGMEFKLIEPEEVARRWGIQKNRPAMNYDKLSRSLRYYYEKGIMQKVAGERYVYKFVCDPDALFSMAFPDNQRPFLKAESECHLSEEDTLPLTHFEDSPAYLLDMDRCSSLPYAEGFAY
Chain of ELF1 (P32519 whole entry): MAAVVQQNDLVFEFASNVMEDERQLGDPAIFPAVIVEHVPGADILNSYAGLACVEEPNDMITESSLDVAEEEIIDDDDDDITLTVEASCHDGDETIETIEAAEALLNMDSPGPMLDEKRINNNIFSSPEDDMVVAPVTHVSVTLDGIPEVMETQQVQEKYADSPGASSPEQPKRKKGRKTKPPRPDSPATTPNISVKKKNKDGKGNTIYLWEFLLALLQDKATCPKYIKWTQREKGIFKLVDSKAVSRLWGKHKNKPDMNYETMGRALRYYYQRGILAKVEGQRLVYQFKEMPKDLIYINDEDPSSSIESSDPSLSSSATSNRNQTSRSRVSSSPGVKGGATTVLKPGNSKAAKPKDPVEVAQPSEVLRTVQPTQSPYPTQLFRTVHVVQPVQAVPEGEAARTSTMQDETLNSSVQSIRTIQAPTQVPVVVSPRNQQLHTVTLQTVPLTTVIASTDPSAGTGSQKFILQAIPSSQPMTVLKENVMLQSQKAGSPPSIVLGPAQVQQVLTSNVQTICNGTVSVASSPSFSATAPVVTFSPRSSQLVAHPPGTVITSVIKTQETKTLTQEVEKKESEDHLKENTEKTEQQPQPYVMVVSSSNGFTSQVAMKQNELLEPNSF
Chain of SPIB (Q01892 whole entry): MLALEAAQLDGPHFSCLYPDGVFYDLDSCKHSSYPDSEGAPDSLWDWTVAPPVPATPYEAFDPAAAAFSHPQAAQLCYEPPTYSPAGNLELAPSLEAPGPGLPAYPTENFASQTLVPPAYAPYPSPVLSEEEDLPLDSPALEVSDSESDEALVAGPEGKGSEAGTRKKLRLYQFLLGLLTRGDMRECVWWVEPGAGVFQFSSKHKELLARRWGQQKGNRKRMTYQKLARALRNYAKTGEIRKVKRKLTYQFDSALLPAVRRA
Chain of CRX (O43186 whole entry): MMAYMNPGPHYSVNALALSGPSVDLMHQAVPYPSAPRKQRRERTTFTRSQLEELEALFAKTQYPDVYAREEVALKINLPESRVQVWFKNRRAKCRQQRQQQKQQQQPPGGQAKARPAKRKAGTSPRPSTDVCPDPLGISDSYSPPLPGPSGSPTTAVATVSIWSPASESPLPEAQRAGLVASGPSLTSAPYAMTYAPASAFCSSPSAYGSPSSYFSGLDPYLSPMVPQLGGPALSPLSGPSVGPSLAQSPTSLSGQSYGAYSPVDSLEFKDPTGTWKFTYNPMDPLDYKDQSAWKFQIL

Question: With TATGTG as the sequence, how does the binding signal [1] read?
Answer: 1 fold enrichment (6-mer frequency, TF over GST control)

Question: What about the binding signal [2] of the same sequence?
Answer: 1.08 fold enrichment (6-mer frequency, TF over GST control)

Question: What about the binding signal [3] of the same sequence?
Answer: 1.05 fold enrichment (6-mer frequency, TF over GST control)

Question: What about the binding signal [4] of the same sequence?
Answer: 1.06 fold enrichment (6-mer frequency, TF over GST control)

Question: What about the binding signal [5] of the same sequence?
Answer: 1.06 fold enrichment (6-mer frequency, TF over GST control)

Question: And the binding signal [6]?
Answer: 1.07 fold enrichment (6-mer frequency, TF over GST control)

Question: What about the binding signal [7] of the same sequence?
Answer: 1.05 fold enrichment (6-mer frequency, TF over GST control)

Question: And the binding signal [8]?
Answer: 1.08 fold enrichment (6-mer frequency, TF over GST control)

Question: What about the binding signal [9] of the same sequence?
Answer: 1.13 fold enrichment (6-mer frequency, TF over GST control)

Question: What about the binding signal [10] of the same sequence?
Answer: 1.01 fold enrichment (6-mer frequency, TF over GST control)

Question: What about the binding signal [11] of the same sequence?
Answer: 1.22 fold enrichment (6-mer frequency, TF over GST control)

Question: And the binding signal [12]?
Answer: 1.13 fold enrichment (6-mer frequency, TF over GST control)

Question: What about the binding signal [13] of the same sequence?
Answer: 1.17 fold enrichment (6-mer frequency, TF over GST control)

Question: And the binding signal [14]?
Answer: 1.06 fold enrichment (6-mer frequency, TF over GST control)

Question: And the binding signal [15]?
Answer: 1.16 fold enrichment (6-mer frequency, TF over GST control)

Question: And the binding signal [16]?
Answer: 1.09 fold enrichment (6-mer frequency, TF over GST control)

Question: What about the binding signal [17] of the same sequence?
Answer: 1.08 fold enrichment (6-mer frequency, TF over GST control)
